From PubChem BioAssay
AMA1-RON2 inh = inhibitors of Plasmodium falciparum AMA1-RON2 interaction; AlphaScreen AMA1-biotinylated RON2 peptide binding; Potency, µM (highest dose often 58.2 µM), usual class: inhibitors; hit rate 0.2% among 360,000; also: nearly all actives have a fitted effect of over 45% in size
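AMA1 (3D7) with his tag at 25 nM final met compounds first, then biotinylated RON2 peptide at 25 nM; detection used donor plus acceptor beads, 10 µg/mL apiece, read by AlphaScreen after 30 min at room temperature.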
FMDV inh = antivirals against foot and mouth disease virus. AID 1159524. FMDV antiviral cell-based qHTS. Potency, µM (doses to about 57.9 µM), most hits filed as inhibitors. hit rate 1.2% among 410,000; calls by dose curve; tested in HEK293T cells; also: read-out not given here; nearly all actives have a fitted effect of over 45% in size
AmpC detergent = AmpC beta-lactamase inhibition with detergent present; AmpC hydrolysis of nitrocefin, absorbance 480 nm, 0.01% Triton; P00811; hit rate 0.041% among 370,000; Potency, µM (highest dose often 114 µM), hits mostly inhibitors; also: nearly all actives have a fitted effect of over 25% in size
Target sequence (P00811 whole entry, looked up): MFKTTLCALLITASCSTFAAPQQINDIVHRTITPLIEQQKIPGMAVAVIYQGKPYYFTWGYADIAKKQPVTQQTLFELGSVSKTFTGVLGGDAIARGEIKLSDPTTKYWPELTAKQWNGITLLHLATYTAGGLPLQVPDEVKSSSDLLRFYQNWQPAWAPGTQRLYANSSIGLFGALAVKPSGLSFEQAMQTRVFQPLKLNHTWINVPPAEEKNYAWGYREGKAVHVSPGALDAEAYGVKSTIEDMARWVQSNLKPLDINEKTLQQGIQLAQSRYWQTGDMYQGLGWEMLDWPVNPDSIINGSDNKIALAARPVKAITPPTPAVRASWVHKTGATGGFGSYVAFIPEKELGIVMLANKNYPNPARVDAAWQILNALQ
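AmpC (5.3 nM in the dispensed reagent) in 20 mM phosphate pH 7.0 with 0.01% (detergent screen) or 0.0001% Triton X-100 was preincubated with compounds for 15 min at room temperature. Nitrocefin was then added from an 800 uM solution, and hydrolysis was followed at 480 nm.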
AmpC no deterg = AmpC beta-lactamase inhibition without detergent; P00811; AmpC nitrocefin hydrolysis, absorbance 480 nm, 0.0001% Triton; Potency, µM (doses to about 57.1 µM), most hits filed as inhibitors; hit rate 0.52% among 330,000; AID 485341; also: nearly all actives have a fitted effect of over 20% in size
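AmpC (5.3 nM in the dispensed reagent) in 20 mM phosphate pH 7.0 with 0.01% (detergent screen) or 0.0001% Triton X-100 was preincubated with compounds for 15 min at room temperature. Nitrocefin was then added from an 800 uM solution, and hydrolysis was followed at 480 nm.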
Sm TGR inh = S. mansoni TGR enzyme inhibition; hit rate 3% among 360,000; AID 485364; Potency, µM (series often up to 114 µM), hits mostly inhibitors; Q962Y6; purified TGR, DTNB reduction, TNB absorbance 405 nm; also: nearly all actives have a fitted effect of over 60% in size
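TGR 20 nM + NADPH 100 uM (dispensed conc.), cpd preinc 15 min RT; start with NADPH (500 uM addition) then DTNB (15 mM addition). Kinetic TNB absorbance, 405 nm filter. Four-parameter Hill fit across titration.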
Hits are given with their value; – = inactive; ? = inconclusive; · = no result given; [ ] = dose if it differs, or a comment. A selection: hits, their analogues and other compounds. The true share with any hit is near 4.1%. Unless noted, calls follow the shape of the dose curve; as a rule, active = well fitted curve in the direction sought with a large enough effect; inconclusive = small, poorly fitted or top-dose-only effect, or another doubt; inactive = no such curve, though single readings can be large; an effect the other way counts as inactive or inconclusive.

SMILES	AMA1-RON2 inh	FMDV inh	AmpC detergent	AmpC no deterg	Sm TGR inh
CCc1ccc(NC(=O)C2CCN(c3ccc(Sc4ccc(C)cc4)nn3)CC2)cc1	·	–	–	·	–
Cc1ccc(S(=O)(=O)N2CCC(c3nnc(-c4cccc(C)c4)o3)CC2)cc1	·	–	–	·	–
COC(=O)C1CCCCN1Cc1ccc2c(c1)CN(C(=O)c1csc(-c3cccs3)n1)CCO2 (centres undefined)	·	–	·	·	·
COc1ccc2cc(CCNC(=O)c3ccc4c(c3)OCO4)c(=O)[nH]c2c1	–	–	?	2.82µM	–
Cc1ccc(NC(=O)CN(C)S(=O)(=O)c2cccc3nsnc23)cc1	–	–	–	0.16µM	–
CC(=O)c1ccc(S(=O)(=O)N2CCN(CCOc3ccc(Br)cc3)CC2)cc1	–	17.8µM	–	–	–
COC(=O)[C@@H]1C[C@@H](NC(=O)c2cccc3c(C)c(C)[nH]c23)CN1Cc1cccc2ccccc12	·	–	·	·	·
COC(=O)c1ccc(NC(=O)NCCn2nnc3cc(S(=O)(=O)N(C)C)ccc32)cc1	·	–	–	·	–
O=C(c1ccc([N+](=O)[O-])cc1)N(Cc1ccco1)c1ccccn1	·	–	–	·	–
COc1ccc(N2CCC(CNC(=S)Nc3cccc(OC)c3)C2)cc1 (centres undefined)	·	·	–	–	–
O=C1CC(N2CCN(c3ccccn3)CC2)C(=O)N1c1ccc(F)cc1 (centres undefined)	–	–	–	–	?
COc1ccc(N2CCC(CNC(=O)Nc3cccc(OC)c3)C2)cc1 (centres undefined)	?	–	–	13µM	–
Cc1csc(N=Nc2ccc(N(C)C)cc2)[n+]1[O-]	14.1µM	–	·	·	·
COc1cccc(CN(C)CC(=O)Nc2cccc(S(=O)(=O)N(C)c3ccccc3)c2)c1OC	–[11.6 µM]	?	·	·	·
COc1ccc(CCNC(=O)CCn2c(=O)c3ccccc3n(CC(=O)Nc3ccc(C)cc3C)c2=O)cc1OC	·	–	–	·	–
CCC(=O)N1CCc2cc(S(=O)(=O)NC(Cc3ccccc3)C(=O)Nc3cccc(OC)c3)ccc21 (centres undefined)	·	–	–	·	–
O=S(=O)(CCN1CCOCC1)c1ccc(Cl)cc1	–	–	·	·	·
Cc1ccccc1OCC(=O)NN1C(=O)C2C3C=CC(O3)C2C1=O (centres undefined)	–	–	?	–[2.29 µM]	20µM
CCOc1ccc(NC(=O)Cn2c(=O)n(Cc3ccccc3)c(=O)c3c4c(sc32)CN(C(C)=O)CC4)cc1	·	–	–	·	–
CCS(=O)(=O)c1nc(S(=O)(=O)c2ccc(Cl)cc2)c(N2CCC3(CC2)OCCO3)s1	–	–	–	–	–
Cc1ccc(CNC(=O)c2ccc(CN3CC(=O)N4CCCCC4C3=O)cc2)cc1 (centres undefined)	·	–	–	·	–
N#CC(C#N)=NNc1ccc(S(=O)(=O)N2CCCC2)cc1	–[11.6 µM]	31.6µM	–	–	20µM
Cc1cccc(NC(=O)c2ccc3nc(CCc4ccccc4)oc3c2)c1C	·	–	–	·	–
O=S(=O)(Nc1ccc(Br)cn1)c1ccc2ccccc2c1	–	–	–	7.08µM	–
O=C(Nc1nc(-c2cccs2)cs1)c1ccc(Cl)cc1	–	–	–	28µM	–
SMILES	AMA1-RON2 inh	FMDV inh	AmpC detergent	AmpC no deterg	Sm TGR inh
O=S(=O)(c1ccccc1)N1CCC2(CC1)CN(c1ccccn1)C2	·	–	·	·	·
O=C(CC(Nc1ccccc1Cl)C(=O)O)c1ccccc1 (centres undefined)	–	–	–	–	·
COc1ccccc1Oc1c(C)oc2cc(OC(=O)N(C)C)ccc2c1=O	–	–	–	–	–
Cn1c2c(c(=O)n(C)c1=O)C(C(F)(F)F)(C(F)(F)F)N=C(c1ccc(Cl)cc1)N2	–	2.2µM	–	–	–
Cc1cccc(NC(=O)C2CCN(S(=O)(=O)c3ccc4ccccc4c3)CC2)n1	–	25.1µM	–	–	–
CCCCc1nc(S(=O)(=O)c2ccc(Cl)cc2)c(N2CCOCC2)o1	–	–	–	–	7.9µM
CCc1ccc(NC(=O)CC2C(=O)N(c3cccc(OC)c3)C(=O)N2Cc2ccco2)cc1 (centres undefined)	·	–	–	·	39.8µM
COc1ccccc1NC(CC(=O)c1ccccc1)C(=O)OCC(=O)c1ccc(F)cc1 (centres undefined)	–	–	–	–	20µM
CC/C(=N\Nc1ccc([N+](=O)[O-])cc1[N+](=O)[O-])c1ccc(O)cc1	–	–	–	–	–
C=CC[C@@H](CC(=O)N[C@H](CO)Cc1ccccc1)C(=O)N[C@@H](C)COC(=O)[C@@H](CC=C)Cc1ccc(F)cc1	–	?	·	–	·
COC(=O)NC(NC(=S)Nc1ccc([N+](=O)[O-])cc1)C(Cl)(Cl)Cl (centres undefined)	–	–	–	–	20µM
Cc1ccc(/C=C/S(=O)(=O)NCC(=O)OCC(=O)Nc2ccc(C(N)=O)cc2)cc1	–	–	?	–	–
COc1ccc(NC(=O)c2cc(C3CCCCN3C(=O)c3ccc(Cl)cc3)on2)c(C)c1 (centres undefined)	–	–	·	·	·
CCCCCCCCS(=O)c1sc2nc3c(cc2c1N)CCCC3 (centres undefined)	–	?	·	·	·
Cc1c(-c2ccc(Cl)cc2)[n+](=O)c(-c2ccccc2)cn1[O-]	–	–	–	–	50µM
O=C(O)c1ccc(S(=O)(=O)N[C@@H](Cc2ccc(O)cc2)C(=O)O)cc1	·	·	?	–	45µM
CN1CCCN(CC(O)COCc2cccs2)CC1 (centres undefined)	–	–	–	–	50.1µM
CC(=O)Nc1cccc(C2=CC(c3ccco3)n3ncnc3N2)c1 (centres undefined)	·	·	–	–	13µM
Cc1ccc2[nH]nc(C(=O)N3CCOc4ccc(CN5CCc6sccc6C5)cc4C3)c2c1	·	–	·	·	·
O=[N+]([O-])c1cc(CN(CCO)CCO)ccc1O	–	–	–	–	?
Cc1c(C(=O)N(CCO)C(C)C)cnn1-c1ncc2c(n1)-c1ccccc1CCC2	·	–	·	·	·
CC1CCCN(CCCNC(=O)c2cc(Sc3ccc(F)cc3)nc3ccccc23)C1 (centres undefined)	·	–	–	·	–
CCOC(=O)c1ccc(-n2c(N)c(C(=O)OC)c3nc4ccccc4nc32)cc1	·	–	–	·	–
COC1=CC(=O)[C@]2(C=C1OC)OC[C@@H]1Oc3c(ccc4c3C=CC(C)(C)O4)C(=O)[C@@H]12	–	16µM	·	–	·
COC/C=C/C1=CC2=CC(=O)C(C)(OC(=O)c3cnc4ccccc4n3)C(=O)C2=CN1Cc1ccc(OC)cc1 (centres undefined)	–	–	–	–	16µM
O=C1NC(=O)N(c2ccccc2)C(=O)/C1=C\c1ccc([N+](=O)[O-])o1	·	·	–	–	8.9µM
O=C(CSc1nc2ccc(Cl)cc2[nH]1)NC1CCCc2ccccc21 (centres undefined)	–	28µM	–	–	–
OC(COCc1cccs1)CN1CCCCCC1 (centres undefined)	–	–	?	–	–
